Laboratory results published in PubChem BioAssay.
Values without a mark were called inactive. For some assays here: Results with a measured potency or affinity are listed apart. Activity calls are given as the source filed them. Unless noted, the rule behind the calls is not given here.

What was measured:
[1] = antimalarial activity against Dd2 strain (AID 2302;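 active = growth inhibition above 50% at the single 2 µM test dose, taken to imply half-maximal potency below 2 µM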;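 note: 0% = DMSO untreated growth and 100% = chloroquine plus artemisinin killed control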); conditions: P. falciparum Dd2 in RBCs, LDH growth readout, 72 h; at 2 µM; stronger effect = higher value
[2] = HepG2 cytotoxicity, primary screen, cytotoxicity control for P. falciparum antimalarial project, cell-based, ATP luminescence (AID 2303;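 active = inhibition above 50%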;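 note: 0% = DMSO wells and 100% = digitonin-killed cells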); conditions: HepG2 viability, 24-48 h, at 10 µM, stronger effect = higher value
[3] = target: L-lactate dehydrogenase (Plasmodium falciparum (isolate CDC / Honduras)) (UniProt Q27743); assay: PfLDH activity inhibition – cell lysate, 3D7 strain, counter-screen for P. falciparum growth inhibition project (AID 2304);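 note: 0% = vehicle and 100% = reference inhibitor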; conditions: P. falciparum 3D7 crude extract, LDH APAD/NBT absorbance; at 2 µM; stronger effect = higher value
L-lactate dehydrogenase (Plasmodium falciparum (isolate CDC / Honduras)), sequence (Q27743 whole entry, looked up): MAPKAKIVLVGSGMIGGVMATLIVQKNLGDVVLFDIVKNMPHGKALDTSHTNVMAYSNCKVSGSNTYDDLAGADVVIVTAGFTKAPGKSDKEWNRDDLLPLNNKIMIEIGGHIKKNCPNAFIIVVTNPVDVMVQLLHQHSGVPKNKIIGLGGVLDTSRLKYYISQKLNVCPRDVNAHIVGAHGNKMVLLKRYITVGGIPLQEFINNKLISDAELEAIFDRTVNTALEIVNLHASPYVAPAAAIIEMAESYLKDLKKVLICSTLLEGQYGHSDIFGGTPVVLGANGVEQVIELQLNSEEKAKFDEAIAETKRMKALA

[4] = inhibition of 3D7 malaria parasite growth – strain 3D7 (AID 2306);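 note: 0% = DMSO wells and 100% = chloroquine plus artemisinin control wells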; conditions: P. falciparum 3D7 erythrocytic growth, LDH absorbance, 72 h; at 2 µM; stronger effect = higher value
[5] = target: Calcium-dependent protein kinase 1 (Plasmodium falciparum (isolate 3D7)) (UniProt P62344); assay: PfCDPK1 kinase inhibitors, biochemical, TCAMS library (AID 1159585; cut-off not given, nearly all actives have IC50 up to about 0.98 µM;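 note: inhibitors leave more ATP so luminescence rises with inhibition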); conditions: recombinant PfCDPK1, Kinase-Glo ATP depletion luminescence
Calcium-dependent protein kinase 1 (Plasmodium falciparum (isolate 3D7)), sequence (P62344 whole entry, looked up): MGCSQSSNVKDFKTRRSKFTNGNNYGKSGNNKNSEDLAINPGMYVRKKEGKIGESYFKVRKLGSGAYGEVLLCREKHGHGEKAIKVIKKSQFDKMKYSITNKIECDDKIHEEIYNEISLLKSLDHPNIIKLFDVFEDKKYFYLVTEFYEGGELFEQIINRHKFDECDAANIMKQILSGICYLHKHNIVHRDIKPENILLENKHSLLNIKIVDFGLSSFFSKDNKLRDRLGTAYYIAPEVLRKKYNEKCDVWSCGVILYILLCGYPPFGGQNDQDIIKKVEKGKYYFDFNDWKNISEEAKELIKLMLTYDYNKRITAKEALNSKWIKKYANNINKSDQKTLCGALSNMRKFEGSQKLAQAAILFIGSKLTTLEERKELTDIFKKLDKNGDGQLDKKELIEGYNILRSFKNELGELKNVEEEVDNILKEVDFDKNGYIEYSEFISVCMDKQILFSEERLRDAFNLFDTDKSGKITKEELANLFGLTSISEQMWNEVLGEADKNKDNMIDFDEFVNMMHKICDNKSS

[6] = target: Plasmodium falciparum protein kinase 6 (PK6, PF3D7_1337100) (UniProt Q8IDW1); assay: PfPK6 kinase inhibitors, biochemical, TCAMS library (AID 1159586); conditions: recombinant PfPK6, Kinase-Glo ATP depletion luminescence
Plasmodium falciparum protein kinase 6 (PK6, PF3D7_1337100), sequence (Q8IDW1 1-305): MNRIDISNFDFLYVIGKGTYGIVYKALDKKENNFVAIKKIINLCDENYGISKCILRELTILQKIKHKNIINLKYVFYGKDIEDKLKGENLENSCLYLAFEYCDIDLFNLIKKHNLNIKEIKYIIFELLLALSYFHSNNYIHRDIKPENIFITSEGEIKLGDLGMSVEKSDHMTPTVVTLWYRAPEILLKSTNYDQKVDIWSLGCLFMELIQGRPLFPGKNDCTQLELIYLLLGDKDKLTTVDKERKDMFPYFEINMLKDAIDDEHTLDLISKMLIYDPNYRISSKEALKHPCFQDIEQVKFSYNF

[7] = target: Protein kinase 7 (PK7), Plasmodium falciparum 3D7 (PF3D7_0213400) (UniProt Q7YTF7); assay: inhibition of Plasmodium PK7 catalytic activity – biochemical, TCAMS antimalarial set, Kinase-Glo luminescence (AID 1159587); conditions: recombinant PfPK7, Kinase-Glo ATP depletion luminescence
Protein kinase 7 (PK7), Plasmodium falciparum 3D7 (PF3D7_0213400), sequence (Q7YTF7 1-343): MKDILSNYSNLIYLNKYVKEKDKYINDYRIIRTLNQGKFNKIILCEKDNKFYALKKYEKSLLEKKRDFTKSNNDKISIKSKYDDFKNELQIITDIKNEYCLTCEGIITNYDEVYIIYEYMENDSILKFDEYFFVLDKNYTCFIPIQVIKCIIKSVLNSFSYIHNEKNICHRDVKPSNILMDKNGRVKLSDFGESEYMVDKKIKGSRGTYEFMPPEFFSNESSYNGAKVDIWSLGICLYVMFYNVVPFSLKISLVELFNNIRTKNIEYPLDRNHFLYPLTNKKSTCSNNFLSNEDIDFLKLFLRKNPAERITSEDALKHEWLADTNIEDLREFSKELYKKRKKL

[8] = target: Calcium-dependent protein kinase 4 (Plasmodium falciparum (isolate 3D7)) (UniProt Q8IBS5); assay: PfCDPK4 kinase inhibitors, biochemical, TCAMS library (AID 1159588; cut-off not given, nearly all actives have IC50 up to about 0.91 µM); conditions: recombinant PfCDPK4, Kinase-Glo ATP depletion luminescence
Calcium-dependent protein kinase 4 (Plasmodium falciparum (isolate 3D7)), sequence (Q8IBS5 whole entry, looked up): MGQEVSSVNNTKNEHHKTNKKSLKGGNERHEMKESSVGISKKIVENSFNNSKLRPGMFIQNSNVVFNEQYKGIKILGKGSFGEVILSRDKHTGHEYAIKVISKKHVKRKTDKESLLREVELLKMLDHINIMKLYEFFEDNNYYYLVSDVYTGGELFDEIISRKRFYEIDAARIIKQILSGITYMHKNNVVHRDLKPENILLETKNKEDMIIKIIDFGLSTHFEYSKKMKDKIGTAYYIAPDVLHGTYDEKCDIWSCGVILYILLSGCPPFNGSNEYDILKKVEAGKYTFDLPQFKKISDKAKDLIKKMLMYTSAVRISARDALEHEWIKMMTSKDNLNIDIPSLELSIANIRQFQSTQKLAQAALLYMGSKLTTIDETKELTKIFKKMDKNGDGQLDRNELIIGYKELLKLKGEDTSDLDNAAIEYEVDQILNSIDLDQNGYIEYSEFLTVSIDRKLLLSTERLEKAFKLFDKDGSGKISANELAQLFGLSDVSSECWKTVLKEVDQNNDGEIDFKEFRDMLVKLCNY

Row | SMILES | growth inhibition [1] | inhibition [2] | inhibition [3] [%] | growth inhibition [4] | outcome [5] | outcome [6] | outcome [7] | outcome [8]
1 | Cc1cc(NC(=O)N=C(N)N)ccc1Cl | 15% | 11% | 2 | 100% (active) | inactive | inactive | inactive | inactive
2 | CCN(CC)CCN(Cc1ccc(-c2ccc(C(F)(F)F)cc2)cc1)C(=O)c1c[nH]c2ccc(Br)cc12 | 74% (active) | 80% (active) | -4 | 90% (active) | inactive | inactive | inactive | inactive
3 | O=C(c1ccc(-c2cccc(-c3nc4ccc(F)cc4[nH]3)c2)cc1)N1CCCCC1CN1CCC(O)C1 (stereo not given) | -4% | 11% | -1 | 91% (active) | inactive | inactive | inactive | inactive
4 | CCc1nnc2sc(-c3cccc(NC(=O)c4ccc(OC)c(Cl)c4)c3)nn12 | 55% (active) | 3% | -2 | 92% (active) | inactive | inactive | inactive | inactive
5 | COc1cccc(C2CCCN(CCCCNC(=O)c3ccc(NC(=O)c4ccc(Cl)cc4)cc3)C2)c1 (stereo not given) | 6% | 24% | -2 | 95% (active) | inactive | inactive | inactive | inactive
6 | COc1cccc(OC2CCN(C(=O)c3cc(C(C)(C)C)nn3Cc3ccccc3)CC2)c1 | 98% (active) | 3% | 3 | 102% (active) | inactive | inactive | inactive | inactive
7 | CN(C)c1ccc(C=CC(=O)NC(=O)c2ccccc2O)cc1 | 97% (active) | 6% | -1 | 92% (active) | inactive | inactive | inactive | inactive
8 | CC(C)(C)c1ccc2nc(-c3ccc(C(=O)NCCCc4ccccc4)cc3)[nH]c2c1 | 14% | 11% | 5 | 95% (active) | inactive | inactive | inactive | inactive
9 | COc1ccc(C(=O)CCC(=O)N(Cc2ccc(-c3ccc(CNCCc4ccc(S(C)(=O)=O)cc4)cn3)cc2)Cc2ccc3c(c2)OCO3)cc1F | 41% | 13% | 3 | 95% (active) | inactive | inactive | inactive | inactive
10 | Cc1cccc2[nH]c(-c3cccc(-c4ccc(NC(=O)c5cccnc5)cc4)c3)nc12 | 45% | 64% (active) | -1 | 100% (active) | inactive | inactive | inactive | inactive
11 | Cc1nc2nc(N)nc(N)c2c(C)c1Cc1ccc(C(N)=O)cc1 | -3% | 55% (active) | 3 | 97% (active) | inactive | inactive | inactive | inactive
12 | Cc1cc(Nc2ccc(Oc3ccc(Cl)cc3)cc2)nc(N)n1 | 71% (active) | 49% | 7 | 101% (active) | inactive | inactive | inactive | inactive
13 | O=C(Nc1cccc2ccccc12)N1CCC(NS(=O)(=O)c2cccc(C(F)(F)F)c2)CC1 | 1% | -5% | -1 | 95% (active) | inactive | inactive | inactive | inactive
14 | O=C(Nc1ccc(-c2ccc(-c3nc4ccc(C(F)(F)F)cc4[nH]3)cc2)cc1)Nc1ccc(F)c(F)c1F | 100% (active) | 39% | 3 | 99% (active) | inactive | inactive | inactive | inactive
15 | Cc1cccc(CNc2nc(C)cc(N[C@@H](Cc3ccccc3)C(=O)NCc3cccc(F)c3)n2)c1 | 82% (active) | 39% | -2 | 101% (active) | inactive | inactive | inactive | inactive
16 | COc1ccc2nc(C)cc(NN=Cc3ccccc3)c2c1 | 6% | 4% | 0 | 80% (active) | inactive | inactive | inactive | inactive
17 | COc1ccc2nccc([C@@H](O)CN3CCC(NC(=O)[C@@H]4Cc5ccccc5CN4C(=O)OC(C)(C)C)CC3)c2c1 | 61% (active) | 15% | 4 | 92% (active) | inactive | inactive | inactive | inactive
18 | CCCCCCN1CCN(Cc2cccc(NC(=O)c3cccc(OCC)c3)c2)CC1 | 48% | 65% (active) | 0 | 85% (active) | inactive | inactive | inactive | inactive
19 | Cc1[nH]c(C)c(-c2ccc(-c3ccc(Cl)cc3)nc2)c(=O)c1Br | 96% (active) | 21% | 3 | 97% (active) | inactive | inactive | inactive | inactive
20 | O=C(NCCCCN1CCC(c2ccc3ccccc3c2O)CC1)c1ccc(NC(=O)c2ccc(Cl)cc2)cc1 | 89% (active) | 34% | 3 | 101% (active) | inactive | inactive | inactive | inactive

Row | SMILES | growth inhibition [1] | inhibition [2] | inhibition [3] [%] | growth inhibition [4] | outcome [5] | outcome [6] | outcome [7] | outcome [8]
21 | CCOc1cc(C=NNc2nc3ccccc3[nH]2)ccc1OCc1ccc([N+](=O)[O-])cc1 | 1% | 2% | -6 | 100% (active) | inactive | inactive | inactive | inactive
22 | O=C(Nc1ccc(N2CCCCC2)c(Cl)c1)c1ncn[nH]1 | 93% (active) | -4% | -6 | 93% (active) | inactive | inactive | inactive | inactive
23 | CCc1c[nH]c2c(N(c3ccccc3)S(C)(=O)=O)cc(C(=O)N[C@@H](Cc3ccccc3)[C@H](O)CNCc3cccc(C(F)(F)F)c3)cc12 | 98% (active) | 20% | 1 | 93% (active) | inactive | inactive | inactive | inactive
24 | S=C(Nc1cccc(Cl)c1)NC1CCN(c2ccnc3cc(Cl)ccc23)C1 (stereo not given) | 89% (active) | 16% | -3 | 100% (active) | inactive | inactive | inactive | inactive
25 | O=C(Nc1cccnc1)c1cn(-c2ccccc2)nc1-c1cccs1 | 61% (active) | 3% | -3 | 99% (active) | inactive | inactive | inactive | inactive
26 | O=C1COc2cc(Cl)c(CNC3CCN(CCc4ccnc5c(F)cc(F)cc45)CC3)nc2N1 | 49% | 96% (active) | -2 | 98% (active) | inactive | inactive | inactive | inactive
27 | COC(=O)c1cccc(CNCc2ccc(-c3ccc(-c4nc5ccc(F)cc5[nH]4)cc3)cc2)c1 | 95% (active) | 8% | 2 | 100% (active) | inactive | inactive | inactive | inactive
28 | COc1ccc(CCN(C)CCCOc2ccc(NC(=O)COc3cccc4sc5ccccc5c(=O)c34)cc2)cc1OC | 90% (active) | 99% (active) | 1 | 94% (active) | inactive | inactive | inactive | inactive
29 | CN1CCC(C(=O)Nc2ccc(-c3cccc(-c4nc5ccc(F)cc5[nH]4)c3)cc2)CC1 | 5% | 19% | 5 | 101% (active) | inactive | inactive | inactive | inactive
30 | COc1ccc(NC(=O)[C@H](Cc2ccccc2)Nc2cc(C)nc(NCCc3cccnc3)n2)cc1 | 5% | 11% | -4 | 98% (active) | inactive | inactive | inactive | inactive
31 | CC(C)(C)c1ccc(CN2CCC(NC(=O)c3ccc(-c4ccccc4F)s3)CC2)cc1 | 37% | 36% | 0 | 85% (active) | inactive | inactive | inactive | inactive
32 | CCCCC([C@@H](Cc1ccc2ccccc2c1)C(=O)N[C@H](C(=O)NC)C(C)(C)C)N(O)C=O (stereo not given in full) | 97% (active) | -6% | 5 | 100% (active) | inactive | inactive | inactive | inactive
33 | Nc1nc(N)c2c(ccc3nn(S(=O)(=O)N4CCCC4)cc32)n1 | 0% | 69% (active) | 9 | 95% (active) | inactive | inactive | inactive | inactive
34 | Cc1ccc(F)c(OCC2CCN(c3ccc(C(=O)NC4CC4)cn3)CC2)c1 | 95% (active) | 4% | 2 | 94% (active) | inactive | inactive | inactive | inactive
35 | COc1cc(Cc2cnc(N)nc2N)c2ccsc2c1OC | 4% | 5% | 0 | 92% (active) | inactive | inactive | inactive | inactive
36 | CC(=O)c1ccc2cc(C(=O)NC3CCC(CCN4CCc5ccc(-c6noc(C)n6)cc5CC4)CC3)[nH]c2c1 (stereo not given) | 45% | 28% | 0 | 81% (active) | inactive | inactive | inactive | inactive
37 | O=C(Nc1ccc(O)c(-c2nc3ccccc3[nH]2)c1)c1ccc([N+](=O)[O-])cc1 | 45% | -2% | -6 | 97% (active) | inactive | inactive | inactive | inactive
38 | CCN1CCN(Cc2ccc(NC(=O)c3cc4ccc5cccnc5c4[nH]3)cc2)CC1 | 97% (active) | -3% | -3 | 100% (active) | inactive | inactive | inactive | inactive
39 | CCN(CC)c1ccccc1CNC(=O)c1cc(Cl)c(N)cc1OC | 94% (active) | 6% | -1 | 97% (active) | inactive | inactive | inactive | inactive
40 | CCCCNc1nccc2ccc(-c3ccncc3)cc12 | 1% | 6% | 1 | 93% (active) | inactive | inactive | inactive | inactive
